Source: PubChem BioAssay (Sanford-Burnham Center for Chemical Genomics)
C8 TRAIL sens = viability loss with TRAIL in NB7+C8 cells, primary screen, TRAIL sensitizer project, cell-based, ATPlite luminescence. inhibition (viability loss, TRAIL sensitization), % at 10 µM. hit rate 1% among 360,000;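 active = compounds causing at least 50% loss of cell viability in the single-dose screen, relative to plate controls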
PPC-1+TRAIL kill = compounds killing PPC-1 cancer cells with TRAIL present, primary screen, TRAIL potentiator project, ATPLite luminescence, uHTS; PPC-1 cells + TRAIL, ATPLite viability luminescence; cell killing (% activity), % at 4 µM or 5 µM; hit rate 0.41% among 220,000; AID 1443, 2008;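 active = cell killing above 50% in the first pass at 4 µM, then a duplicate retest at 5 µM averaging 50% or more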
SENP7 inh = SENP7 protease inhibitors, primary screen, biochemical, luminescence, uHTS | recombinant SENP7, Z-RLRGG-aminoluciferin luminescence, 40 min | inhibition, % at 5 µM | hit rate 1.5% among 330,000 | AID 434973, 2010;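 active = inhibition above about 50% at the single test dose, limit read from the data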
Target sequence (Q9BQF6 706-1050 limits assumed): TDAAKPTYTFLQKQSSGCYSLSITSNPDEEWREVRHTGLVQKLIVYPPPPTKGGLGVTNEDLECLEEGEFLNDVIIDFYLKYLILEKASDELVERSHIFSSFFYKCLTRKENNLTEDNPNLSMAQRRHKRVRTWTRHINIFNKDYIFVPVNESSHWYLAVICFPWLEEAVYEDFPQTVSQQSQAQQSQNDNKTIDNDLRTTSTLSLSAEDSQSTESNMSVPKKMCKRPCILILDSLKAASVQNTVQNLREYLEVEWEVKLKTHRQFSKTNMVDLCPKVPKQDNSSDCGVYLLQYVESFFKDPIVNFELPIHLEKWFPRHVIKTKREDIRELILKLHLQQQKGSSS
SENP8 block-1 = human SENP8 protease inhibitors, primary screen, biochemical, fluorescence, Nedd8 protein substrate, uHTS. Sentrin-specific protease 8 (Homo sapiens), Q96LD8. recombinant SENP8. inhibition, % at 20 µM. hit rate 0.64% among 360,000; in the data active = inhibition mostly above about 40%, no sharp cut-off; inactive = mostly below about 27%
SENP8 block-2 = SENP8 protease inhibitors, primary screen, biochemical, luminescence. Sentrin-specific protease 8 (Homo sapiens), Q96LD8. purified SENP8, Z-RLRGG-aminoluciferin cleavage. inhibition, % at 10 µM. hit rate 1.2% among 330,000. AID 2540, 2010; in the data active = inhibition above about 50%
SENP6 inh = SENP6 protease inhibitors, primary screen, biochemical, luminescence, uHTS | hit rate 1.8% among 330,000 | inhibition, % at 10 µM | Recombinant SENP6 catalytic domain, aminoluciferin luminescence;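 active = inhibition above about 50% at the single tested dose, limit read from the data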
PPC-1 tox = cytotoxicity in PPC-1 cells, confirmation, cytotoxicity control for TRAIL apoptosis potentiator project, cell-based, ATP content luminescence; cytotoxicity, % at 5 µM; shares compounds with PPC-1+TRAIL kill; hit rate 50% among 1,200; PPC-1 viability, ATPlite luminescence, overnight;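 active = reconfirmed compounds whose average cytotoxicity reaches 50% or more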
Of the large screens only hits and unclear results are named; the others gave an inactive call (follow-up assays come after a bar, where shown). Only some compounds are listed: those with a hit (about 3% of all), similar ones and a draw of the others.

CN(C)CC(C(=O)Cc1ccccc1)c1ccccc1 (stereo not given)	C8 TRAIL sens 63 (no result: PPC-1+TRAIL kill, SENP7 inh, SENP8 block-2, SENP6 inh)
CC1(C)NC(=S)C(C)(C)N1N=O	none (no result: PPC-1+TRAIL kill, SENP7 inh, SENP8 block-2, SENP6 inh)
CC(ON1CC1(C(F)(F)F)C(F)(F)F)(C(N)=O)C(N)=O (stereo not given)	none
COc1ccc(Cc2c(O)[nH]c(=S)[nH]c2=O)cc1	none (no result: PPC-1+TRAIL kill)
COc1ccc(Oc2cc(NC(=O)c3nn(C)cc3[N+](=O)[O-])cc([N+](=O)[O-])c2)cc1	C8 TRAIL sens 88
COc1ccc(-n2c(-c3ccccc3Br)nc3ccccc3c2=O)cc1	none (no result: PPC-1+TRAIL kill)
CCCCCCn1c(O)c(C=NCCN2CCOCC2)c(=O)[nH]c1=O	none
Cc1cc([N+](=O)[O-])c2ccccc2[n+]1[O-]	PPC-1+TRAIL kill 94 | PPC-1 tox 91
CCN(CCO)c1ccc(N=Cc2c(O)n(C)c(=S)[nH]c2=O)cc1	SENP7 inh 54, SENP8 block-1 55
CC[C@]12C=CCN3CCC4(c5cc(Br)c(OC)cc5N(C)C4[C@@](O)(C(=O)OC)[C@@H]1OC(C)=O)C32 (stereo not given in full)	none
CC(C)CNC(=O)/C=C/C=C/CCCCCC/C=C/c1ccc2c(c1)OCO2	none (no result: PPC-1+TRAIL kill)
Clc1ccc(C(c2ccc(Cl)cc2)n2cc[n+](CC(OCc3ccc(Cl)cc3Cl)c3ccc(Cl)cc3Cl)c2)cc1 (stereo not given)	C8 TRAIL sens 94 (no result: PPC-1+TRAIL kill)
Cc1ccc2nc(N3CCN(C)CC3)[nH]c2c1	none | PPC-1 tox inactive
CN1CCN(c2nc(N)cc(=O)[nH]2)CC1	none
CNc1cc(Cl)c2nonc2c1[N+](=O)[O-]	none (no result: SENP7 inh, SENP8 block-2, SENP6 inh)
C=C(C=O)C[C@@H]1C[C@H](O)C2OC3C[C@]4(C)OC5/C=C\CC6OC7C(CC=CCC6OC5CCCC4OC3CC2O1)OC1CC2OC3CC(=O)OC3C[C@@H](C)C[C@@]2(C)OC1C[C@@H]7C (stereo not given in full)	PPC-1+TRAIL kill 78 (no result: C8 TRAIL sens, SENP8 block-1) | PPC-1 tox 77
Oc1ccc(O)c2c1C1(Cl)C(Cl)=C(Cl)C2(Cl)C1(Cl)Cl	none (no result: PPC-1+TRAIL kill, SENP7 inh, SENP8 block-2, SENP6 inh)
Cc1nc2c(=O)n(C)c(=O)nc-2n(C)n1	C8 TRAIL sens 96, PPC-1+TRAIL kill 66, SENP7 inh 96, SENP8 block-1 132, SENP8 block-2 96, SENP6 inh 87 | PPC-1 tox 62
CCN(CC)c1ccc(N=Cc2c(O)n(Cc3ccco3)c(=O)[nH]c2=O)cc1	none
CN(C)C(=O)O/N=C(\N)COc1ccc(C(C)(C)C)cc1	C8 TRAIL sens 90
COc1cccc(C(c2nnnn2C(C)(C)C)N2CCC3(CC2)C(=O)NCN3c2ccccc2)c1OC (stereo not given)	none (no result: PPC-1+TRAIL kill, SENP7 inh, SENP8 block-2, SENP6 inh)
COc1cc2cc(C(=O)N3CC(COS(C)(=O)=O)c4ccc(O)cc43)[nH]c2c(OC)c1OC (stereo not given)	C8 TRAIL sens 91 (no result: PPC-1+TRAIL kill, SENP7 inh, SENP8 block-2, SENP6 inh)
CC(=O)N(C)C1=Nc2ccc(Cl)cc2C(c2ccccc2)=[N+]([O-])C1	none (no result: PPC-1+TRAIL kill, SENP7 inh, SENP8 block-2, SENP6 inh)
O=P(Nc1cccnc1)(Oc1ccccc1Cl)Oc1ccccc1Cl	none
CCCC[C@@H](C)C[C@@H](C)C(=O)N(C)[C@@H](CC(C)C)C(=O)N[C@H](C(=O)N(C)[C@H](C(=O)N1C[C@@H](O)C[C@H]1C(=O)N1C(=O)C=C[C@@H]1C)C(C)C)C(C)OC(C)=O (stereo not given in full)	C8 TRAIL sens 89 (no result: PPC-1+TRAIL kill)
O=[N+]([O-])c1ccc(N(CCO)CCO)c2c1no[n+]2[O-]	SENP8 block-1 51 (no result: PPC-1+TRAIL kill, SENP7 inh, SENP8 block-2, SENP6 inh)
CCN(C=C1CC2C3CC=C4CC(O)CCC4(C)C3CCC2(C)C1=O)CC (stereo not given)	none (no result: PPC-1+TRAIL kill, SENP7 inh, SENP8 block-2, SENP6 inh)
CNc1ccc2oc(C[C@H]3O[C@@]4(CC[C@H]3C)O[C@H]([C@H](C)C(=O)c3ccc[nH]3)[C@H](C)C[C@H]4C)nc2c1C(=O)O	C8 TRAIL sens 83 | PPC-1 tox inactive
